Test results published in article PMC12136788.
Positions count from the first letter of the chain named. The full ranking holds about 24,000 sequences; the median of “enrichment r” is about 0.99, and the highest 2% start at about 3.7. The full list was thinned out, with the highest values kept by preference.

T1: UNK ZnF1-3 (human, UniProt Q9C0B0 31-174)
T1 sequence: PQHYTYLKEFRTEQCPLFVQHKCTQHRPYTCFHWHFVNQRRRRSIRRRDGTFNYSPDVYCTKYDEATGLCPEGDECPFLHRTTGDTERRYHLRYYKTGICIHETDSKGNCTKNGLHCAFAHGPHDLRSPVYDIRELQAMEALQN

B1: 5036412_5036532_457_CDS_ENSMUSG00000022536_ENSMUST00000115844|mouse|control|control (ssRNA)
RNA: GGGAGUUCUACAGUCCGACGAUCGCCUGAAGUCACCCUCUUCUUUCCUUCUCCCAUGUUCUUCUUCACCUUCCCUUCAGACAGGCUAAGCUUGCGUUUCUCAUCACCUGAGUUUGGCCUACUUCUCUCCUCACUGGAAUUACGCAACAGAGGAUUGAGCAUCA
B2: chr5:37680062:37680063:+_ENSMUSG00000029121_ENSMUST00000031004|mus_hu|mus_mus_mus_hu_False|58_98 (ssRNA)
RNA: GGGAGUUCUACAGUCCGACGAUCUUUGGGUGUAGCUGGCACCUCGUACACAGGACCGUCAUACAUGCCCCUGGAAACACUAUGCAAUCCAAAAACCUUAUUCCUGAUUUUGACGCGCUGGUACAGGUGCUCCGGGAACGCCUUCAACAGAGGAUUGAGCAUCA
B3: chr2:27118074:27118075:-_ENSMUSG00000009621_ENSMUST00000056176|mus_hu|FALSE|FALSE (ssRNA)
RNA: GGGAGUUCUACAGUCCGACGAUCAUUCACAGAUAUAUAACGGGAGAUUUGGAUGAAAUAAUUACAAACUUUUUUCCCCUUAAAAAACAAACAAGCCAAACAAAACACAAACAAAACAAAAACCCCAAAACCAAAACACAAGACCAACAGAGGAUUGAGCAUCA
B4: chr7:97619395:97619396:-_ENSMUSG00000030614_ENSMUST00000032843|mus_mus|motif|central (ssRNA)
RNA: GGGAGUUCUACAGUCCGACGAUCCAGGGAUGCAUAGGUCUUCAAAGCUUCAUAUUUAACCUUGAAACUGUUUCGGAAAACGGAGUUUGCCAUUAUGCCAGACAAACUACUACUUGUUCCAAAGACCAAAGUUCCAUGUAUAUUCAACAGAGGAUUGAGCAUCA
B5: chr6:86474593:86474594:-_ENSMUSG00000051695_ENSMUST00000053015|mus_hu|FALSE|FALSE (ssRNA)
RNA: GGGAGUUCUACAGUCCGACGAUCACAUUUCUUAUCGACAAACAGAAAUAAAAUUCAUGAGCCAAAAAACCCAAAACAAAACUAAAAACAGGGAAAAGCUUAUAAAACUAAAUAUGGAUCCCAGCAUUAACAGCUGAACAGAGACAACAGAGGAUUGAGCAUCA
B6: chr6:86474593:86474594:-_ENSMUSG00000051695_ENSMUST00000053015|mus_hu|motif|central (ssRNA)
RNA: B5 RNA with U82G, A83G
B7: 90301638_90312025_2792_CDS_ENSG00000196730_ENST00000408954|human|control|control (ssRNA)
RNA: GGGAGUUCUACAGUCCGACGAUCGACAACAACAUGGAUUGACGUGGGAUCAUUUGCAGCAAAAUAGUCAUAACAGCAGAAAUACACAGGAUUUCCAGAGAACUCCCACACGCUGAAAUCGCCAACUCCAUUCAAAUAAGCGUUCAACAGAGGAUUGAGCAUCA
B8: chr2:131139019:131139020:-_ENSMUSG00000048911_ENSMUST00000059372|mus_mus|FALSE|FALSE (ssRNA)
RNA: GGGAGUUCUACAGUCCGACGAUCGAUAUAGAUGUUGAGAGGCAGAUUCUGGAAUCCAAUAUUAGGCAUCCUGAAGUUAUAAUGUGGGAAAUCUGAGCUCAUGGAUGAACCGGGCGACGGGCAGCGGGCGUGCGGGCGGCGGCGCAACAGAGGAUUGAGCAUCA
B9: chr11:77336104:77336105:-_ENSG00000074201_ENST00000525064|hu_mus|hu_hu_hu_mus_False|98_108 (ssRNA)
RNA: GGGAGUUCUACAGUCCGACGAUCCUCGCACAUUGCAGUGAACAUUGCCUCCAAUGCUGACUUAUCACUGGGCACAAAUCGAAAUUCAGAAAUGGGUUCAACAUCAUCAUUGUCUUCCUCAUCUUCAUCAGAGAGAGGUUCUUUCAACAGAGGAUUGAGCAUCA
B10: 49074419_49074539_462_3pUTR_ENSMUSG00000020346_ENSMUST00000109194|mouse|control|control (ssRNA)
RNA: GGGAGUUCUACAGUCCGACGAUCCACAGGCAAUGACCAGGAUGGGGAUCUGCACUGGUGAGGGGGUCACAGGCACACGGGGCCAGGCUGGAGGGGCCACAGUGGGAACUCUCCACCUCUGCCUCCACAAAGCAUAAUGCUCCUCAACAGAGGAUUGAGCAUCA
B11: chr8:92086081:92086082:+_ENSG00000155100_ENST00000285420|hu_mus|motif|central (ssRNA)
RNA: GGGAGUUCUACAGUCCGACGAUCAAUCCGAGGUGGUUGAUUCUCAAGUACCAAGUUUGAAAUGUUAACAGCAACAGAAUCGGUCUUACUGUCCUUGAAAGUCAAUUGCUUCAAUUGCUCCAGUUCUUCCCUGUGUUUUUGCUCCAACAGAGGAUUGAGCAUCA
B12: chr3:10015032:10015033:+_ENSMUSG00000027533_ENSMUST00000029046|mus_mus|mus_mus_mus_hu_True|38_48 (ssRNA)
RNA: GGGAGUUCUACAGUCCGACGAUCGUUUUUACCAUCACAAGUGAUGAUACAAUCUGGCUUGGCCAUUGCGCCCAUUUUUCGCAAAGCCAGUCCUACUCCUAGCUCUUUCAUGUAUUCAUCAAAGCCUUUGCUGUCCACCAGGCGCAACAGAGGAUUGAGCAUCA
B13: chr2:48026839:48026840:+_ENSG00000116062_ENST00000540021|hu_hu|hu_hu_hu_mus_False|18_48 (ssRNA)
RNA: GGGAGUUCUACAGUCCGACGAUCAUAGUGAGCCACUAGCGUCCUAAAUCUGGAACAGUGGCGGUCAUCCGAAAACUGGCCGAUGAAAAACUUUCCCAGUGAAGUGUCCACAAAGCACACACCAUAUACACGAGUGUGACCAGACAACAGAGGAUUGAGCAUCA
B14: chr11:46405157:46405158:+_ENSG00000110492_ENST00000395566|hu_hu|hu_hu_hu_mus_False|18_28 (ssRNA)
RNA: GGGAGUUCUACAGUCCGACGAUCCCCUCCCCACUUUGGGCACUUGGUGUGGGCGUGAGAGGACAGGCGUGAUUGACAGAGCUGACAGGAAGACAAAAGGCACUGGUGGGUCACAUCUCGGGCCUGGGGGAGAGGAGGGCUCCGCAACAGAGGAUUGAGCAUCA
B15: chr11:46405157:46405158:+_ENSG00000110492_ENST00000395566|hu_hu|hu_hu_hu_mus_False|18_108 (ssRNA)
RNA: B14 RNA with C28U, C29A, C30G, C31G, A32G, C33G, U35G, U36G, C111U, C113U
B16: chr11:46405157:46405158:+_ENSG00000110492_ENST00000395566|hu_hu|hu_hu_hu_mus_False|1_18 (ssRNA)
RNA: B14 RNA with C111U, C113U, G138C, C139G, C141G, C142G
B17: chr11:46405157:46405158:+_ENSG00000110492_ENST00000395566|hu_hu|hu_hu_hu_mus_False|98_108 (ssRNA)
RNA: GGGAGUUCUACAGUCCGACGAUCCCCUUAGGGGUGGGGCUGGGGAGUGUGGGCGUGAGAGGACAGGCGUGAUUGACAGAGCUGACAGGAAGACAAAAGGCACUGGUGGGUUAUAUCUUGGGCCUGUGGGAGAGGAGGGCUCCGCAACAGAGGAUUGAGCAUCA
B18: chr11:46405157:46405158:+_ENSG00000110492_ENST00000395566|hu_hu|hu_hu_hu_mus_False|8_108 (ssRNA)
RNA: GGGAGUUCUACAGUCCGACGAUCCCCUUAGGGGUGGGGGCACUUGGUGUGGGCGUGAGAGGACAGGCGUGAUUGACAGAGCUGACAGGAAGACAAAAGGCACUGGUGGGUUAUAUCUUGGGCCUGUGAGAGGGAGGGGCUCCGCAACAGAGGAUUGAGCAUCA
B19: chr11:46405157:46405158:+_ENSG00000110492_ENST00000395566|hu_hu|hu_hu_hu_mus_False|58_108 (ssRNA)
RNA: B18 RNA with G78A, G83A, A86G, A128G, G132A, A134G, G135A
B20: chr6:83878822:83878823:+_ENSMUSG00000030016_ENSMUST00000032088|mus_hu|FALSE|FALSE (ssRNA)
RNA: GGGAGUUCUACAGUCCGACGAUCCUCCUCGAGGAUUAAACCUGGGUCUCGACAUGGCUAUUUUCAAGAAAGCCUGAUUUAAUAAAGUAUAAGGUGGUGUUGAACCAUGUGAGGCAACGGCAUUCAGCUGCUGAAGCGCCAACUCAACAGAGGAUUGAGCAUCA
B21: chr12:67691335:67691336:+_ENSG00000111530_ENST00000540319|hu_mus|motif|central (ssRNA)
RNA: GGGAGUUCUACAGUCCGACGAUCCAUGGAGUCAUUUUUGGACAACUCUGACAACAGAUGUUCAAUAAGGUCUACAAAAACGGUAUUUCCGCAGCUCAUAACUAGGUGGCCAAGAGCAAUAAUUGUUCUUUUCCUCACUGCAAGCAACAGAGGAUUGAGCAUCA
B22: chr15:75216061:75216062:-_ENSG00000178741_ENST00000564811|perfect_dup|motif|central (ssRNA)
RNA: GGGAGUUCUACAGUCCGACGAUCUUUGUCAAGGCCCAGUUCCUCCGGAGUGGAGAUUCCCAGUUCAUUUAAAGUUGGUCGGAGUUCCUGGAUGACAUAGGGGUAGAUUUCCUUAUGAGGUCCUGCUUUGUCCUUAACAACCUCCAACAGAGGAUUGAGCAUCA

What follows are binders tested against T1, UNK ZnF1-3 (assay: nsRBNS (natural sequence RNA bind-n-seq); RBNS binding buffer (assumed for nsRBNS): 25 mM Tris pH 7.5, 150 mM KCl, 3 mM MgCl2, 0.01% Triton X-100, 500 ug/ml BSA, 20 U/ml SUPERase-In, 4 C; UNK is unkempt and MSI1 is Musashi-1; names of the RNAs are library labels; protein concentration not given here; high values mean tight binding).
For B1, the binding signal was 0.512 enrichment R. With B2 the binding signal was 0.673 enrichment R. Work on B3 yielded a binding signal of 3.28 enrichment R. For B4, the binding signal was 0.591 enrichment R. Work on B5 yielded a binding signal of 5.48 enrichment R. Work on B6 yielded a binding signal of 4.53 enrichment R. Work on B7 yielded a binding signal of 2.03 enrichment R. With B8 the binding signal was 0.719 enrichment R. B9 showed a binding signal of 0.914 enrichment R. With B10 the binding signal was 0.862 enrichment R. B11 was tested, and the binding signal was 1.01 enrichment R. B12 was tested, and the binding signal was 0.575 enrichment R. B13 gave a binding signal of 1.2 enrichment R. In the case of B14, the binding signal is reported as 3.48 enrichment R. With B15 the binding signal was 4.17 enrichment R. In the case of B16, the binding signal is reported as 3.4 enrichment R. Work on B17 yielded a binding signal of 3.34 enrichment R. With B18 the binding signal was 4.04 enrichment R. Work on B19 yielded a binding signal of 3.45 enrichment R. B20 gave a binding signal of 1.46 enrichment R. B21 showed a binding signal of 0.704 enrichment R. With B22 the binding signal was 0.656 enrichment R.
